# Where “and” joins values, the source holds several entries; their conditions need not be identical. Equal entries are not always repeated. Records with an inconclusive call do not appear. A structure can be active in one record and inactive in another. Calls of active or inactive are those of the source. Unless noted, calls follow the shape of the dose curve; as a rule, active = well fitted curve in the direction sought with a large enough effect; inconclusive = small, poorly fitted or top-dose-only effect, or another doubt; inactive = no such curve, though single readings can be large; an effect the other way counts as inactive or inconclusive.
# Assays:
# [1] = target: Cytochrome P450 3A4 (Homo sapiens) (UniProt P08684); assay: qHTS Assay for Inhibitors and Substrates of Cytochrome P450 3A4 (AID 884); also: nearly all actives have a fitted effect of over 50% in size; also: potency is read from the fitted curve at half-maximal effect; as to activity change, negative = inhibition: % is scaled to controls: 0 for no effect and ±100 for the full control effect
# How it was run: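 20 nM human CYP3A4 with 25 uM Luciferin-PPXE (at KM) in 200 mM KPO4, preincubated 10 min with compound; NADPH regeneration started a 60 min RT reaction. Luciferin detected by luminescence, normalized to 57 uM ketoconazole as full inhibition.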
# [2] = target: Cytochrome P450 3A4 (Homo sapiens) (UniProt P08684); assay: qHTS Assay for Activators of Cytochrome P450 3A4 (AID 885); also: nearly all actives have a fitted effect of over 65% in size
# How it was run: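 Signal was normalized against complete inhibition by 57 uM ketoconazole. The reaction used 20nM CYP3A4 with 25uM Luciferin-PPXE, 10-min compound preincubation and a 60-min NADPH-supported step at RT.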
# [3] = Confirmation and Secondary Assay for Modulators of Hemoglobin Beta Chain Splicing at IVS2 654 locus (AID 910);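 also: HeLa cells stably carrying EGFP split by mutant beta-globin IVS2-654 intron; % of control where 0% means no effect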
# How it was run: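 Readout: per-well total peak green fluorescence (488 nm ex, 500–520 nm em) from objects 5–250 µm, reflecting correct splicing of an EGFP-654 reporter. Compounds were applied for 2 days at 37 °C to overnight-plated HeLa EGFP-654 cells; controls were DMSO and 500 nM IVS2-654 PNA.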
# [4] = qHTS Assay for Lipid Storage Modulators (AID 1519; calls by dose curve); conditions: Drosophila S3 cells, BODIPY lipid droplet/cell ratio, laser cytometry, cells loaded with oleic acid; for activity change, negative = inhibition: at 57.5 µM (top of the series)
# How it was run: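 Cells seeded at 5,000 per well were treated with compounds over a concentration series and loaded with oleic acid (400 uM, as added). Lipid droplet fluorescence (488 nm excitation, 500-530 nm channel) was read by laser-scanning cytometry and normalized to 20 uM Triacsin C.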
# [5] = target: Ubiquitin carboxyl-terminal hydrolase 1 (Homo sapiens) (UniProt O94782); assay: Inhibitors of USP1/UAF1: Pilot qHTS (AID 504865);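 also: rhodamine fluorescence freed from ubiquitin-rhodamine substrate followed over time; top concentration of the series differs between compounds; % is scaled to controls: 0 for no effect and ±100 for the full control effect; nearly all actives have a fitted effect of over 35% in size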
# How it was run: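 1nM USP1/UAF1 + cpd, 15 min RT; start w/ Ub-Rho 150nM final; kinetic FL 480/540 nm, 6 reads q60 s. Buffer 50mM HEPES pH 7.8, 0.5mM EDTA, 1mM TCEP, 0.01% Tween-20, 0.1 mg/ml BSA.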
# [6] = Confirmation and Secondary Assay for Modulators of Hemoglobin Beta Chain Splicing at IVS2 705 locus (AID 930);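 also: HeLa cells stably expressing the EGFP-705 splicing reporter; GFP fluorescence per well restored by corrected splicing of the IVS2-705 intron in EGFP; % of control where 0% means no effect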
# How it was run: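 HeLa cells stably carrying EGFP interrupted by mutant beta-globin intron 2 (IVS2-705) treated 2 days at 37C with compound; 500 nM antisense PNA as control. Correct splicing read as total peak GFP intensity per well by laser-scanning cytometry.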
# [7] = qHTS assay for small molecule antagonists of peroxisome proliferator-activated receptor delta signaling (AID 588535; active = well fitted inhibition curve with a large enough effect in the signal ratio, with a control signal flat, not every such curve was filed as active; the % refers to the signal ratio;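 as to max response: cells co-treated with a PPAR-delta agonist as stimulator during compound exposure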); conditions: HEK293T PPARd-UAS-bla, beta-lactamase FRET ratio, 18 h; 460 nm channel
# How it was run: (§1)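 Cell-based beta-lactamase assay in antagonist mode: 4000 HEK293T PPAR-delta-UAS-bla cells per well, 5 hr preincubation then 18 hr compound incubation at 37 C. IC50 obtained by Hill equation fitting.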
# [8] = target: Peroxisome proliferator-activated receptor delta (Homo sapiens) (UniProt Q03181); assay: as above
# How it was run: as §1
# [9] = target: Peroxisome proliferator-activated receptor gamma (Homo sapiens) (UniProt P37231); assay: qHTS assay for small molecule agonists of peroxisome proliferator-activated receptor gamma signaling (AID 588536; active = well fitted curve in the direction sought with a large enough effect in the signal ratio, with a control signal flat, not every such curve was filed as active; the % refers to the signal ratio;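 also: 0% = DMSO basal wells and 100% = rosiglitazone at 2 µM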)
# How it was run: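 Ratiometric blue/green fluorescence (405 nm excitation; 460 and 530 nm emission) from CCF4-loaded HEK293 reporter cells serves as signal. Exposure to test compounds lasts 16 h at 37 C in medium containing 1% charcoal/dextran-treated serum.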
# [10] = target: Vitamin D3 receptor (Homo sapiens) (UniProt P11473); assay: qHTS assay for small molecule antagonists of vitamin D receptor signaling (AID 588541; calls by dose curve;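 also: receptor activated by calcitriol during compound treatment; % is scaled to controls: 0 for no effect and ±100 for the full control effect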)
# How it was run: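 Antagonist-mode beta-lactamase reporter assay: HEK293T VDR-UAS-bla cells were exposed to titrated compound alongside 1-alpha,25-dihydroxyvitamin D3 at 3 nM final for 16 h. Values were normalized to the 50 nM agonist control and DMSO basal, with IC50 and efficacy from Hill equation fits.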
# [11] = target: Peroxisome proliferator-activated receptor alpha (Homo sapiens) (UniProt Q07869); assay: qHTS assay for small molecule agonists of the peroxisome proliferator-activated receptor alpha (PPARalpha) signaling pathway (AID 651778); conditions: PathHunter PPARalpha complementation, chemiluminescence, 6 h; stronger effect = higher value; also: % of control where 0% means no effect
# How it was run: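 Chemiluminescence from complemented enzyme reported PPARalpha activation in cells after 6 hr of compound treatment at 37 C. The detection reagent was incubated for 60 min at room temperature, and compounds were scored as agonists.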
# [12] = qHTS assay for small molecule agonists of the antioxidant response element (ARE) signaling pathway measured by Nrf2-dependant transcriptional activity (AID 720636; active = well fitted curve in the direction sought with a large enough effect in the repeat runs; an effect the other way counts as inactive or inconclusive; also: % of control where 0% means no effect)
# How it was run: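 ARE-luc HepG2 cells carrying an Nrf2-responsive luciferase reporter, in medium with 1% dialyzed FBS, exposed to compound for 16 hr at 37 C, 5% CO2. Luminescence read 30 min after ONE-Glo addition.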
# [13] = qHTS assay for small molecule agonists of the antioxidant response element (ARE) signaling pathway measured by Nrf2-dependant transcriptional activity - cell viability counter screen (AID 720653; active = well fitted curve in the direction sought with a large enough effect in the repeat runs; an effect the other way counts as inactive or inconclusive; also: % is scaled to controls: 0 for no effect and ±100 for the full control effect); conditions: ARE-bla HepG2 viability, CellTiter-Glo ATP luminescence, 16 h; stronger effect = lower value
# How it was run: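 Cytotoxicity counter screen: intracellular ATP quantified by CellTiter-Glo luminescence in the same ARE-bla HepG2 plates, after 16 h compound exposure and a 2 h beta-lactamase substrate step.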
# [14] = qHTS assay for cell viability of HEK293 cells (AID 743288); conditions: ATP luminescence (CellTiter-Glo), 18 h; max response: stronger effect = lower value; also: % is scaled to controls: 0 for no effect and ±100 for the full control effect; nearly all actives have a fitted effect of over 50% in size
# How it was run: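 Environmental chemicals tested in qHTS format against parental HEK293 cells; 18 h treatment, 37 C; read-out ATP luminescence (CellTiter-Glo), 30 min RT development.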
# [15] = qHTS profiling for inhibitors of Plasmodium falciparum proliferation (AID 504749); also: potency is read from the fitted curve at half-maximal effect; nearly all actives have a fitted effect of over 60% in size; conditions: P. falciparum in erythrocytes, SYBR Green DNA, 72 h
# How it was run: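 Three-day growth assay of blood-stage parasites in erythrocytes (0.3% parasitemia, 2.5% hematocrit) at 37 C, 5% CO2, quantified by SYBR Green DNA staining after overnight detergent lysis.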
# [16] = target: Retinoic acid receptor RXR-alpha (Homo sapiens) (UniProt P19793); assay: qHTS assay for small molecule agonists of retinoid X receptor alpha signaling (AID 588544; calls by dose curve;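 also: 0% = DMSO basal wells and 100% = reference agonist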)
# [17] = qHTS assay for small molecule antagonists of retinoid X receptor alpha signaling (AID 588546; active = well fitted inhibition curve with a large enough effect in the signal ratio, with a control signal flat, not every such curve was filed as active; the % refers to the signal ratio;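 also: cells stimulated with 9-cis-retinoic acid as agonist; % is scaled to controls: 0 for no effect and ±100 for the full control effect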); conditions: HEK293T RXRa-UAS-bla, beta-lactamase ratio, antagonist mode; measured here: W530 green channel, cytotoxicity proxy
# How it was run: (§2)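 Beta-lactamase reporter inhibition, read as CCF4 fluorescence ratio (ex 405, em 460/530 nm) after 2 h at RT. HEK293T UAS-bla cells, 2500/well, were stimulated with 9-cis-RA at 500 or 100 nM final alongside test compound for 18 h at 37 C.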
# [18] = target: Retinoic acid receptor RXR-alpha (Homo sapiens) (UniProt P19793); assay: as above; conditions: HEK293T RXRa-UAS-bla, beta-lactamase ratio, antagonist mode
# How it was run: as §2
# [19] = qHTS assay for cell viability of the p53RE-bla HCT-116 cell line (AID 743292); also: % is scaled to controls: 0 for no effect and ±100 for the full control effect; nearly all actives have a fitted effect of over 55% in size
# How it was run: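 CellSensor p53RE-bla HCT-116 cells (4,000/well) pre-incubated 5 h at 37 C, then exposed to compounds in DMSO for 16 h at 37 C. Viability read as ATP content by CellTiter-Glo luminescence after 30 min at room temperature.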
# [20] = target: Nuclear receptor subfamily 1 group I member 2 (Rattus norvegicus) (UniProt Q9R1A7); assay: qHTS assay for small molecule activators of the rat pregnane X receptor (rPXR) signaling pathway (AID 651751; call rule not given here; also: 0% is about no effect); conditions: rPXR reporter cells, luciferase (One-Glo), 24 h
# [21] = measured here: cell count channel max response
# [22] = measured here: lipid channel max response
# Sequence of Cytochrome P450 3A4 (Homo sapiens) (P08684 whole entry, looked up): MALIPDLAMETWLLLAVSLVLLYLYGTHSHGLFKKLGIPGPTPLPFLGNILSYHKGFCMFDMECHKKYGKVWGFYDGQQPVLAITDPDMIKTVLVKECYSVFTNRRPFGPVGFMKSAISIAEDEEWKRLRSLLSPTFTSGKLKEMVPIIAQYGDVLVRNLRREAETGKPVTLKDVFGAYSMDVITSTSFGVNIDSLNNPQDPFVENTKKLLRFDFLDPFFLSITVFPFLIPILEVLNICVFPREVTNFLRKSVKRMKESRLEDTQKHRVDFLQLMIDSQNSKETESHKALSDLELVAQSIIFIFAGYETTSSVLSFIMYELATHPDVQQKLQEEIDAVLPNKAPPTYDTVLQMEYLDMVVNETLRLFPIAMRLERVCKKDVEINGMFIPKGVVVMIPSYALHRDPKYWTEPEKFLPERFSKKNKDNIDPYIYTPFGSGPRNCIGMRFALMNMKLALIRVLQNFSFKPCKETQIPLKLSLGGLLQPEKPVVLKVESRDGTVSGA
# Sequence of Vitamin D3 receptor (Homo sapiens) (P11473 whole entry, looked up): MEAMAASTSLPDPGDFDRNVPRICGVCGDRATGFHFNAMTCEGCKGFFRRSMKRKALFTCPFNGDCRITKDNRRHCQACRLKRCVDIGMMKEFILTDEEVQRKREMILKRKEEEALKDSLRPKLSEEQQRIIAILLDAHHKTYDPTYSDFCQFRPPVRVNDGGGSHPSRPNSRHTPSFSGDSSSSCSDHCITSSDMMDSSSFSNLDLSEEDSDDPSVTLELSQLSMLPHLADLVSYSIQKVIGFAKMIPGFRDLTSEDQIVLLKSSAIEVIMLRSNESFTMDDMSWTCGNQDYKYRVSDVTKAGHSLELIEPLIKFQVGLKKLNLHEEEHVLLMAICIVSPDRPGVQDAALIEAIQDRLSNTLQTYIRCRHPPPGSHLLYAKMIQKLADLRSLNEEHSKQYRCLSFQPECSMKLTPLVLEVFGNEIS
# Sequence of Retinoic acid receptor RXR-alpha (Homo sapiens) (P19793 whole entry, looked up): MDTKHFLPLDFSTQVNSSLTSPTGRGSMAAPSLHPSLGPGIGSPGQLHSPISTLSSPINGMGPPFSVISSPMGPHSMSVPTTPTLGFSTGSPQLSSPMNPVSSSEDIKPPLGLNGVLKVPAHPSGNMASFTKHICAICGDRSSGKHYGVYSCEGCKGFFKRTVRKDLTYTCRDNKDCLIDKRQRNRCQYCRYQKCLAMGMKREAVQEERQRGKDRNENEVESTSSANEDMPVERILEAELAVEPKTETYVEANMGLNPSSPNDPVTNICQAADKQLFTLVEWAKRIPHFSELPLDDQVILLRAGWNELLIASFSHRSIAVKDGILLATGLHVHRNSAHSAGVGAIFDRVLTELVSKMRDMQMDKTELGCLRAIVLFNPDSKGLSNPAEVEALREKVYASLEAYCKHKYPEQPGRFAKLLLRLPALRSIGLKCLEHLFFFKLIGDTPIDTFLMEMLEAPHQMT
# Sequence of Peroxisome proliferator-activated receptor gamma (Homo sapiens) (P37231 whole entry, looked up): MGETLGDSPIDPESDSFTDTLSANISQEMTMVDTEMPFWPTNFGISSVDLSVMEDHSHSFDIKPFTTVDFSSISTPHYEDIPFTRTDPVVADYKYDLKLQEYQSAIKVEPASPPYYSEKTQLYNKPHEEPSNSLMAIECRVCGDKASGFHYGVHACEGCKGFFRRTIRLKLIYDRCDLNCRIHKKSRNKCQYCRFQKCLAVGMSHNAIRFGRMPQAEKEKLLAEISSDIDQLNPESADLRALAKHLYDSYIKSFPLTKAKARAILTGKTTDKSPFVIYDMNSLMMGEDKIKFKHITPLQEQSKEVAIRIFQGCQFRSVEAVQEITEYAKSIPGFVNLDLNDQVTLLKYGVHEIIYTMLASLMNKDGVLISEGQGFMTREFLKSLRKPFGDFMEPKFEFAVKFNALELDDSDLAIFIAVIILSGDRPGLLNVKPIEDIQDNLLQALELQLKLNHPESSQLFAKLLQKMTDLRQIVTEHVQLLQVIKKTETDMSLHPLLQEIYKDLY
# Sequence of Ubiquitin carboxyl-terminal hydrolase 1 (Homo sapiens) (O94782 whole entry, looked up): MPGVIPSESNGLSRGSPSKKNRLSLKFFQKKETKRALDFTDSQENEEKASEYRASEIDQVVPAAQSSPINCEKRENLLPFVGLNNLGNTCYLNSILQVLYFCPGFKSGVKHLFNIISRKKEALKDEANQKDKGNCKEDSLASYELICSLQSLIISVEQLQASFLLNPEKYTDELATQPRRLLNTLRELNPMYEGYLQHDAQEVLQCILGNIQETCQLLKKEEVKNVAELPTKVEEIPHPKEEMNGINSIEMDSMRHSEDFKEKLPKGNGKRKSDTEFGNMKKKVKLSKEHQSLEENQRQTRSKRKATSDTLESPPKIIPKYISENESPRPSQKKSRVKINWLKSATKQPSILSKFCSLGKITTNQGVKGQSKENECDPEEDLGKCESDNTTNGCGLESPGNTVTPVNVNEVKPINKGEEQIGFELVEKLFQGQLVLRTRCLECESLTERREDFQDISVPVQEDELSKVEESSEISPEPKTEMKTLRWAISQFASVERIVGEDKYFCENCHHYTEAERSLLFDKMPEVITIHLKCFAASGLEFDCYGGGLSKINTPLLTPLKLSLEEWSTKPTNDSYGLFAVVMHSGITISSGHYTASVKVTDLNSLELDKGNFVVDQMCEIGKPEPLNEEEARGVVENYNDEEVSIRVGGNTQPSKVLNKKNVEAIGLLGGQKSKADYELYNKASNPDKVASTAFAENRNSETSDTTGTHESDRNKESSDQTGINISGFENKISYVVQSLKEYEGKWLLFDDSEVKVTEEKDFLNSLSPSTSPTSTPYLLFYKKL
# Sequence of Peroxisome proliferator-activated receptor alpha (Homo sapiens) (Q07869 whole entry, looked up): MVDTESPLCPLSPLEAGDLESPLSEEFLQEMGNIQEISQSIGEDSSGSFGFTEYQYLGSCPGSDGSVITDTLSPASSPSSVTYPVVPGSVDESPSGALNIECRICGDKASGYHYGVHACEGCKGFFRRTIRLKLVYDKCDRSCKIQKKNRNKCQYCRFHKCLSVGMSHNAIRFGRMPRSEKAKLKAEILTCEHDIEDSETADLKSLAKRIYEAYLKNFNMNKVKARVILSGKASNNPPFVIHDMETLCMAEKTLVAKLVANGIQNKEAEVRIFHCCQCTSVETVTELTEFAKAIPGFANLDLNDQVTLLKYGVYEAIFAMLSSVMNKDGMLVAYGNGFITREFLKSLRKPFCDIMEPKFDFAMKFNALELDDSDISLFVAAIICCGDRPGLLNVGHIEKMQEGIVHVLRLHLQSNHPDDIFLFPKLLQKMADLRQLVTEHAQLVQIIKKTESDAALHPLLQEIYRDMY
# Sequence of Peroxisome proliferator-activated receptor delta (Homo sapiens) (Q03181 whole entry, looked up): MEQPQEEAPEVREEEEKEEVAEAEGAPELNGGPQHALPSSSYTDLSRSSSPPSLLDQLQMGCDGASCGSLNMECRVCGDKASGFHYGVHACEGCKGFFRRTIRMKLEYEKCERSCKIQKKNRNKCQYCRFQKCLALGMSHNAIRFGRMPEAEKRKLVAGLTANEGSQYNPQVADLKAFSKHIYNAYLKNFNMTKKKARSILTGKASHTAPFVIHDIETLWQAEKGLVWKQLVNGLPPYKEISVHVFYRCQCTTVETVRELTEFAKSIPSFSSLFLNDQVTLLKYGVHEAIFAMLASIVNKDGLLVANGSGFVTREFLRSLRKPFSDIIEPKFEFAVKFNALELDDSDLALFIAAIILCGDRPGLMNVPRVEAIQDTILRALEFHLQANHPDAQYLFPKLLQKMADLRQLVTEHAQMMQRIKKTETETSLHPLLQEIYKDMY
# Sequence of Nuclear receptor subfamily 1 group I member 2 (Rattus norvegicus) (Q9R1A7 whole entry, looked up): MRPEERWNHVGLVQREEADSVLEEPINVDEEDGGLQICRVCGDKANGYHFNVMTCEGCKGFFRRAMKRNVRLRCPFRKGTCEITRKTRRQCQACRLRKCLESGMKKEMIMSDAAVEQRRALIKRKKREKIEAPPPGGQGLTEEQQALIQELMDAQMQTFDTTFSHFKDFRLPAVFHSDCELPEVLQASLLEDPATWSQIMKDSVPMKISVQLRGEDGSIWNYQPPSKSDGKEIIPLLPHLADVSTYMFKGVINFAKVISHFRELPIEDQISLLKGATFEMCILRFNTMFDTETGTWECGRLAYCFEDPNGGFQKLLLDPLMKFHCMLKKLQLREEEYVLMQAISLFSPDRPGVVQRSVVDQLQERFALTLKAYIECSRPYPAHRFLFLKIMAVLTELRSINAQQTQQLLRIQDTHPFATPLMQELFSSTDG
smiles,measurement,setting,value
COc1cc(C2c3cc4c(cc3C(OC(C)=O)[C@H]3COC(=O)C23)OCO4)cc(OC)c1OC (stereo not given in full),Potency,[1],inactive and 1.26 µM (active)
same,Potency,[2],inactive
same,Potency,[3],inactive
same,"activity change, negative = inhibition",[4],0.38% (inactive) and 4.56% (inactive)
same,max response,[4]; [21],26.1% and 10%
same,max response,[4]; [22],22.6% and 16.4%
same,Potency,[5],inactive
CCCCSP(=O)(SCCCC)SCCCC,Potency,[1],inactive
same,Potency,[3],inactive
same,Potency,[6],inactive
same,"activity change, negative = inhibition",[4],12.5% (inactive)
same,max response,[4]; [21],36.8%
same,max response,[4]; [22],52%
same,Potency,[5],inactive
same,max response,[7],-5.76%
same,Potency,[8],inactive
same,outcome,[9],inactive
same,outcome,[10],inactive
same,max response,[11],3.39% (inactive)
same,outcome,[12],inactive
same,max response,[13],12.3% (inactive)
same,max response,[14],-3.57% (inactive)
O=C1CC2OCC=C3CN4CC[C@]56c7ccccc7N1[C@H]5[C@H]2C3C[C@H]46 (stereo not given in full),"activity change, negative = inhibition",[4],9.09% (inactive)
same,max response,[4]; [21],14.5%
same,max response,[4]; [22],20.7%
same,Potency,[5],inactive
O=C1C=C2C=CC3C[C@@]2(O1)C1CCCCN31 (stereo not given in full),Potency,[2],inactive
same,Potency,[3],inactive
same,Potency,[6],inactive
same,"activity change, negative = inhibition",[4],4.29% (inactive)
same,max response,[4]; [21],5.82%
same,max response,[4]; [22],10.8%
same,Potency,[5],inactive
same,Potency,[15]; parasite line A,11.2 µM (active)
same,Potency,[15]; parasite line B,8.91 µM (active)
CCC(=O)Nc1ccc(Cl)c(Cl)c1,Potency,[1],15.8 µM (active)
same,Potency,[2],inactive
same,Potency,[3],inactive
same,"activity change, negative = inhibition",[4],7.8% (inactive)
same,max response,[4]; [21],9.78%
same,max response,[4]; [22],21.3%
same,Potency,[5],inactive
same,outcome,[9],inactive
same,outcome,[10],inactive
same,Potency,[16],inactive
same,max response,[17],-13.9%
same,max response,[18],-5.6% (inactive)
same,max response,[11],-0.456% (inactive)
same,outcome,[12],inactive
same,max response,[13],-7.64% (inactive)
same,max response,[14],1.17% (inactive)
same,Potency,[19],inactive
same,max response,[20],6.65% (inactive)
CC[C@@H]1CN2CC[C@@H]1C[C@H]2[C@H](O)c1ccnc2ccc(OC)cc12,Potency,[1],inactive
same,"activity change, negative = inhibition",[4],-1.21% (inactive)
same,max response,[4]; [21],1.88%
same,max response,[4]; [22],1.41%
same,Potency,[5],inactive
COC1CC(OC2CC[C@@]3(C=O)C4CC[C@]5(C)C(C6=CC(=O)OC6)CC[C@@]5(O)C4CC[C@]3(O)C2)OC(C)C1O (stereo not given in full),Potency,[1],inactive
same,Potency,[3],inactive
same,Potency,[6],inactive
same,"activity change, negative = inhibition",[4],0.995% (inactive)
same,max response,[4]; [21],18.6%
same,max response,[4]; [22],20.5%
same,Potency,[5],inactive
CC(C)Nc1nc(Cl)nc(NC(C)C)n1,Potency,[1],inactive
same,Potency,[3],inactive
same,Potency,[6],inactive
same,"activity change, negative = inhibition",[4],3.35% (inactive)
same,max response,[4]; [21],5.6%
same,max response,[4]; [22],10.8%
same,Potency,[5],inactive
same,max response,[7],16.2%
same,Potency,[8],inactive
same,outcome,[9],inactive
same,outcome,[10],inactive
same,Potency,[16],inactive
same,max response,[17],-10.2%
same,max response,[18],-2.39% (inactive)
same,max response,[11],-0.58% (inactive)
same,outcome,[12],inactive
same,max response,[13],-2.76% (inactive)
same,max response,[14],-5.95% (inactive)
same,Potency,[19],inactive
same,max response,[20],-1.62% (inactive)

# — PubChem BioAssay (NCATS)
